Bioassay records as filed in PubChem.
Pol kappa inh-1: inhibitors of human DNA polymerase kappa; Potency, µM (top dose mostly 107 µM), inactives show at the top dose activity, negative = inhibition, most hits filed as inhibitors; 400,000 tested, 0.53% active; Q9UBT6; purified Pol kappa, fluorescent DNA synthesis assay, 10 min; further: on the % scale 0 is the no-effect control and ±100 the full control effect
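10 nM Pol kappa preincubated 15 min at room temperature with compounds, then reaction started with substrate at 50 nM final. Fluorescence read kinetically at 0 and 10 min; buffer-only wells served as negative control.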
KAT2A inh: GCN5L2 (KAT2A) acetyltransferase inhibition; AID 504327; GCN5L2 HAT assay, ThioGlo1 CoA-SH fluorescence; Q92830; Potency, µM (top dose mostly 58.9 µM), for the others: at the highest dose activity change, negative = inhibition, usual class: inhibitors; 390,000 tested, 0.21% active; further: on the % scale 0 is the no-effect control and ±100 the full control effect
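Free CoA generated was detected with ThioGlo1 (50uM) fluorescence at Ex340nm/Em540nm, read immediately and after 20 min at room temperature. Enzyme, 20 nM in HEPES pH 7.5 buffer, saw compounds 15 min before adding 75uM H3(1-25) peptide and 70uM acetyl-CoA.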
GLS inh: inhibitors of human glutaminase (GLS) | GLS enzymatic activity, qHTS titration | Potency, µM (titrated, usually from 45.5 µM), inactives show top-dose activity change, negative = inhibition, most hits filed as inhibitors | 410,000 tested, 0.21% active | AID 624170 | O94925; further: on the % scale 0 is the no-effect control and ±100 the full control effect
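Enzyme dispensed in phosphate buffer (45 mM, pH 8.2, 0.02% Tween-20), compounds pinned in, then 1 mM L-glutamine solution and the glutamate oxidase–HRP–Amplex Red mix added; fluorescence read immediately and again after 30 min at room temperature.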
Pol iota inh: DNA polymerase iota (human) inhibition; 390,000 tested, 1% active; Q9UNA4; Pol iota fluorescent replication assay, 10 min; Potency, µM (highest dose often 115 µM), for inactives: top-dose activity, negative = inhibition, hits mostly inhibitors
Target sequence (Q9UNA4 whole entry, looked up): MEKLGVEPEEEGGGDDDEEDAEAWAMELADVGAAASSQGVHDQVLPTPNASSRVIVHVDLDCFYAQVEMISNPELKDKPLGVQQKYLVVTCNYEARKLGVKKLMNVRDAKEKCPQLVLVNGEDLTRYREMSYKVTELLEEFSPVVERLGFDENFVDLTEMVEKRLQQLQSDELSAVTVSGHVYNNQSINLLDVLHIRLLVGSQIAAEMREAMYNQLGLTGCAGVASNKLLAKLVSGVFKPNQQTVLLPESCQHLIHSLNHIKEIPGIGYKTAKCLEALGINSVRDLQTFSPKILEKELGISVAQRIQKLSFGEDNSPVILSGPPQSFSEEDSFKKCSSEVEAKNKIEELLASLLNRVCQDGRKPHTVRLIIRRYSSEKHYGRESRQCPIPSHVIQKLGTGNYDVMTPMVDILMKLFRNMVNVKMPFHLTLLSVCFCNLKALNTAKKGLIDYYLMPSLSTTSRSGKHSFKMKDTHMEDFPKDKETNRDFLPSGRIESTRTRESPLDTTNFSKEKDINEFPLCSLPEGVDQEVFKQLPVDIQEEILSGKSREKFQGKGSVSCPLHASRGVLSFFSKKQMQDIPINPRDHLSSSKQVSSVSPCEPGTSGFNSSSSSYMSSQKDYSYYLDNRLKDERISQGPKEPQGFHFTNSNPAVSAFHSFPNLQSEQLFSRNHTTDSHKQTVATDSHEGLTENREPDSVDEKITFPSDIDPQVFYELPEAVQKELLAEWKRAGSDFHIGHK
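Pol iota at 10 nM preincubated 15 min with compounds at room temperature; reaction started with fluorescent substrate, 50 nM final. Fluorescence read kinetically at 0 and 10 min; buffer-only wells as negative control.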
POLB inh: blocks human DNA polymerase beta activity | P06746 | Pol beta primer extension/strand displacement, fluorescence kinetic | Potency, µM (titrated, usually from 114 µM), for the others: at the top dose activity change, negative = inhibition, actives largely listed as inhibitors | 340,000 tested, 1.3% active | AID 485314; further: on the % scale 0 is the no-effect control and ±100 the full control effect
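Homogeneous kinetic assay of primer extension and strand displacement by 10 nM Pol beta, preincubated 15 min at room temperature with compound before 50 nM substrate (final) was added. Read at 0 and 10 min; four-parameter Hill fit.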
Pol eta inh-1: DNA polymerase eta (human) inhibition; Q9Y253; Potency, µM (top dose mostly 114 µM), for the others: at the highest dose activity change, negative = inhibition, hits mostly inhibitors; recombinant Pol eta, fluorescent DNA replication assay; 390,000 tested, 1.2% active; further: on the % scale 0 is the no-effect control and ±100 the full control effect
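Pol eta at 10 nM preincubated with compounds 15 min at room temperature; reaction started with fluorescent substrate (50 nM final) and read kinetically at 0 and 10 min.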
Pol kappa inh-2: Pol kappa (human) inhibition, cherry-pick confirmation; shares compounds with Pol eta inh-1; purified Pol-kappa, fluorescent strand-displacement substrate; Potency, µM, most hits filed as inhibitors; 920 tested, 76% active; AID 720501
Pol eta inh-2: confirmation of human DNA polymerase eta inhibitors; shares compounds with Pol eta inh-1; Pol eta primer extension, TAMRA/BHQ fluorescence, 10 min; Potency, µM, hits mostly inhibitors; 2,600 tested, 64% active; AID 720502
* = called active by the depositor; ? = inconclusive; / = not tested or not shown; [ ] = another dose, or the depositor's remark. A selection: hits, their analogues and other compounds. The true share with any hit is near 2.4%. The call rests on the fitted dose curve; in most records, active means well fitted inhibition curve with a large enough effect; inconclusive means small, poorly fitted or top-dose-only effect, or another doubt; inactive means no such curve, though single readings can be large or run the other way. Potency means the concentration at half of the fitted maximal effect.

SMILES	Pol kappa inh-1	KAT2A inh	GLS inh	Pol iota inh	POLB inh	Pol eta inh-1	Pol eta inh-2	others
COc1cc(/C=C/C(=O)CC(=O)/C=C/c2ccc(O)c(OC)c2)ccc1O	?	-10%	?	?	?	-9%	/
NC(N)=NCCCC(N)C(=O)O (stereo not given)	/	/	-6%	/	/	/	/
Cc1ccc(C(=O)OCC(=O)NC2CCCCC2)o1	-14%	1%	8%	25%	4%	-9%	/
CCOC(=O)c1c(C)oc2nc(C)nc(NCCc3ccc(OCC)c(OCC)c3)c12	-2%	-16%	1%	15%	24%	-19%	/
O=C(O)CCCC(=O)Nc1ccc(N2CCCC2)cc1	35µM*	-2%	42%	?	-2%	13µM*	48*
Cc1ccc2ncc(C)c(/C=C/c3ccc(N(C)C)cc3)c2c1	8%	/	/	8%	/	/	/
COc1ccccc1Nc1cc2cc(Br)ccc2c(=O)[nH]1	79µM*	/	-8%	?	/	20µM*	67*
CCOc1ccc(NC(=O)CCS(=O)(=O)c2ccc3c(c2)n(C)c(=O)c(=O)n3C)cc1	-14%	-3%	-4%	13%	-7%	/	/
O=C(O)c1cc(C(=O)O)cc(N2C(=O)CSC2=S)c1	89µM*	-2%	?	22µM*	2%	?	30*	Pol kappa inh-2=?
Cc1ccc(-n2ncc(C(=O)N3CCN(C4CCCCC4)CC3)c2C2CCN(C(=O)OC(C)(C)C)CC2)cc1C	0%	24%	6%	19%	25%	-15%	/
Cc1cc(-c2csc(N)n2)c(C)n1C	-16%	-16%	4%	?	0%	?	/
O=c1c(Br)ccc(Br)cc1Br	-6%	/	32%	7.1µM*	/	28µM*	?
CC(=O)N/C(=C/c1ccccc1)c1ccncc1	3%	/	/	28%	/	/	/
C#CCOc1ccc(/C=C2/C(=O)N(c3cccc(C(=O)O)c3)N=C2C)cc1OC	-23%	-10%	0%	2µM*	13%	50µM*	?
CCSc1nnc(NC(=O)C2CC=CCC2C(=O)O)s1 (stereo not given)	-3%	-3%	-6%	?	32µM*	20µM*	?
CON=C(C(=O)NC1C(=O)N2C(C(=O)O)=C(CSc3nc(=O)c(=O)[nH]n3C)CSC12)c1csc(N)n1 (stereo not given)	40µM*	/	18µM*	?	/	32µM*	30*	Pol kappa inh-2=21*
COc1cccc(Nc2nn3c(=O)c4ccccc4nc3s2)c1	14%	-20%	18%	-18%	/	50µM*	?
Cc1cc(C)cc(NS(=O)(=O)c2ccc3[nH]cc(C(=O)NC4CCCCC4)c(=O)c3c2)c1	-16%	-15%	-7%	-28%	?	-16%	/
COc1ccc(OC)c([C@@H]2Nc3ccc(C(=O)O)cc3[C@@H]3C=CC[C@@H]32)c1	-2%[60.1 µM]	-5%	?	-7%	-1%	35µM*	85*	Pol kappa inh-2=34*
Cc1nnc(NC(=O)c2cc(-c3ccncc3)nc3c(C)cccc23)s1	-11%	-13%	2%	79µM*	7%	45µM*	67*
CC(C)C[C@H](N)CSSC[C@@H](N)CC(C)C	/	/	/	3%[58.9 µM]	11%[57.1 µM]	0%[57.1 µM]	/
COc1ccc(NC(=O)C(C)n2nc(C)c3c(C)n(-c4ccccc4)nc3c2=O)cc1Cl (stereo not given)	9%	2%	-2%	9%	27%	-13%	/
COc1cc2cccc(OC)c(=O)c2c(O)c1OC	-1%	-2%	4%	54%	7%	-13%	/
O=C(O)c1ccc(-n2[nH]c3c(c2=O)CCCC3)cc1	?	-2%	11%	?	28µM*	35µM*	?	Pol kappa inh-2=24*
O=C(c1cc(-c2ccco2)nc2ccccc12)N1CCN(Cc2ccccc2)CC1	-19%	-18%	-2%	?	/	?	/
SMILES	Pol kappa inh-1	KAT2A inh	GLS inh	Pol iota inh	POLB inh	Pol eta inh-1	Pol eta inh-2	others
c1ccc(-c2cc(-c3nn4c(-c5ccco5)nnc4s3)c3ccccc3n2)cc1	?	-28%	6%	?	-7%	?	/
O=[N+]([O-])c1cccnc1NCCc1ccccc1	-5%	-1%	3%	62%	3%	0%	/
CC(=O)c1sc2nc(CSc3nnnn3-c3ccccc3)[nH]c(=O)c2c1C	?	?	27%	11µM*	13µM*	10µM*	67*
Oc1c(C=Nc2ccc(Cl)cn2)sc2ccccc12	-3%	2%	-1%	-3%	-27%	-22%	/
Cc1cccc(-n2c(C)cc(C(=O)C(=O)Nc3nncs3)c2C)c1	-5%	-6%	-2%	46%	-1%	50µM*	?	Pol kappa inh-2=?
COc1ccc(-c2cn3cccnc3n2)cc1NC(=O)Nc1cc(C)ccc1C	-13%	-9%	-6%	?	-15%	79µM*	?	Pol kappa inh-2=15*
Cc1c(C(=O)O)sc2nc(CSc3nnc(-c4ccc(F)cc4)n3C)[nH]c(=O)c12	-30%	-6%	21%	?	1%	35µM*	?
C/C(=N\NC(=O)c1ccc(N2CCCC2=O)cc1)c1ccccc1	-7%	1%	1%	42%	24%	-17%	/
CC1(C)CC(=O)C2=C(C1)c1c(ccc3ccccc13)NC2c1cc([N+](=O)[O-])cc([N+](=O)[O-])c1O (stereo not given)	-36%	?	2%	?	45µM*	28µM*	?	Pol kappa inh-2=47*
Cc1ccc(S(=O)(=O)N2CCC(C(=O)OC3CCOC3=O)CC2)cc1C (stereo not given)	-2%	1%	2%	43%	/	-11%	/
O=C(Cn1ncc2c3ccccc3n(Cc3ccc(Cl)cc3)c2c1=O)NCCCc1ccccc1	-7%	-7%	-3%	29%	?	-18%	/
O=S(=O)(Nc1cc(Sc2cccc3cccnc23)c(O)c2ccccc12)c1ccc(F)cc1	-13%	-13%	0%	?	10%	-3%	/
Cc1nnc(SCc2nc3sc(C(=O)O)c(C)c3c(=O)[nH]2)s1	89µM*	?	30%	20µM*	0%	22µM*	43*
CCOc1ccc(-c2nc3scc(-c4cccs4)c3c(=O)[nH]2)cc1	-1%	-6%	-4%	13%	-22%	-10%	/
CCc1ccc2c(c1)NC(c1ccc(C)cc1)=NC(c1cccs1)=N2	-27%	-8%	5%	-2%	1%	?	/
